# Data from PubChem BioAssay AID602163 (The Scripps Research Institute Molecular Screening Center, 2012).
# In all, about 360,000 compounds went through this assay and about 1,100 (0.31%) were called active. Shown is part of a subset that was picked to be rich in actives. Unmarked numbers belong to inactive results. Rule as the data show it: active = activation above about 7.5%; inactive = the rest.
# System: Methionine sulfoxide reductase A (Bos taurus)
# Assay: bovine MsrA enzyme activators, primary screen, biochemical, absorbance, HTS (AID 602163);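 also: 0% = vehicle and 100% = reference activator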
# Settings: purified bovine MsrA, absorbance read-out; at 10.6 µM; active compounds read high
row,SMILES,activation
1,Cn1nnnc1SCC(=O)N1CCN(C(c2ccccc2)c2ccccc2)CC1,-4.74%
2,O=C1CCC(C(=O)N2CCC(O)(c3ccccc3)CC2)CN1CCc1ccccc1 (centres undefined),-3.3%
3,O=C(O)C#Cc1cccc2ccccc12,-6.37%
4,COc1cc(C)nc(N2CCCC(C(=O)NCC(C)C)C2)n1 (centres undefined),-8.78%
5,COc1cc(OC)cc(-c2c(C#Cc3ccsc3)c3cc(-c4ccc(SC)cc4)ccc3n2C)c1,-0.65%
6,O=C(CC1(O)C(=O)N(CN2CCOCC2)c2ccccc21)c1ccccc1 (centres undefined),-7.26%
7,COc1ccccc1CNC(=O)c1cc(-c2cc(F)ccc2OC)n[nH]1,1.13%
8,CCN(CC(=O)Nc1ccccc1OC)C(=O)CC1CC2CCC1C2 (centres undefined),7.82% (active)
9,COC(=O)c1scc(S(=O)(=O)C(C)(C)C)c1-n1cccc1,-1.27%
10,Cn1c(=O)c2[nH]c(NCC3CCCO3)nc2n(-c2ccccc2)c1=O (centres undefined),-0.78%
11,CCCCNC(=O)OC(C)CNC(=O)OC (centres undefined),8.8% (active)
12,CC(=O)C1=C(O)C(=O)N(c2ccc(Br)cc2)C1c1ccc([N+](=O)[O-])cc1 (centres undefined),-4.41%
13,CCN(CC)CCCC(C)n1c2nc(=O)[nH]c(=O)c-2nc2cc(Cl)ccc21 (centres undefined),11.7% (active)
14,O=C(O)C1OC(C(=O)O)C2C1C(F)(F)C2(F)F (centres undefined),0.7%
15,CCCN(CC(=O)Nc1ccccc1C)C(=O)c1cc(=O)[nH]c2ccccc12,-8.69%
16,Cc1cc(=O)oc2c1ccc1ccccc12,-2.71%
17,Cc1ccc(NC(=O)c2cc([N+](=O)[O-])ccc2Cl)c(O)c1,-10%
18,COc1ccc(N2CCN(S(=O)(=O)c3cc4c5c(c3)C(C)C(=O)N5CCC4)CC2)cc1 (centres undefined),0.45%
19,COc1ccc(C(=O)COC(=O)c2ccc([N+](=O)[O-])s2)cc1OC,12.4% (active)
20,O=C(Nc1ccc2c(c1)OCCO2)C(c1ccc(F)cc1)N1CCCCC1 (centres undefined),-9.07%

row,SMILES,activation
1,CCC(C)N1C(=O)S/C(=C/c2ccc(Sc3nc4ccccc4[nH]3)o2)C1=O (centres undefined),-7.08%
2,CC(C)(C)N1C(=O)c2c(C(=O)OCc3ccccc3)[nH]c(-c3ccccc3)c2C1=O,-2.85%
3,CCOC(=O)C1CCN(C(=O)c2cccc(S(=O)(=O)N(CC)c3ccccc3)c2)CC1,-8.63%
4,O=c1oc2ccc(C#CC3(O)CCCCC3)cc2cc1-n1cc(-c2ccsc2)nn1,-0.09%
5,COc1ccc(CN(C)C(=O)Cc2c[nH]c3ccccc23)c(OC)c1OC,-0.09%
6,CCOC(=O)[C@H]1Nc2ccc(Cl)cc2[C@@H]2[C@H]1C1CC(c3ccccc31)N2C(=O)OCc1ccccc1 (some centres undefined),-4.81%
7,COc1ccc(S(=O)(=O)N(C)C)cc1NC(=O)COC(=O)c1n[nH]c2ccccc12,-0.9%
8,O=C1Oc2ccccc2C(=O)/C1=C/c1ccccc1O,-0.91%
9,O=C(CSc1ccccc1)Nc1cccc(S(=O)(=O)N2CCCCC2)c1,-2.42%
10,Cc1ccc(SCC(=O)c2cc(C)c(OC(=S)N(C)C)c(C)c2)cc1,1.83%
11,O=C(O)Cc1ccc(NC(=O)C2CCCCC2C(=O)O)cc1 (centres undefined),8.45% (active)
12,O=C(O)CC(CC(=O)N1CCOCC1)c1ccccc1 (centres undefined),-2.3%
13,CC1(C)S[C@@H]2[C@H](NC(=O)COc3ccccc3)C(=O)N2C1C(=O)OCc1ccccc1 (some centres undefined),8.55% (active)
14,COc1ccc(NC(=O)CN(C)C(=O)/C=C/c2cn(Cc3ccccc3)nc2-c2cccnc2)cc1,-3.42%
15,O=C(OCC(=O)N1CCc2ccccc21)C1CCCN1S(=O)(=O)c1ccc(Cl)cc1 (centres undefined),-1.01%
16,COc1ccc(C2C(C(C)=O)=C(O)C(=O)N2c2nccs2)cc1 (centres undefined),-4.03%
17,COc1ccccc1NC(=O)CSc1nnc(Cc2cccn2C)n1-c1ccc(F)cc1,-0.41%
18,O=C(Cc1ccc(F)cc1)NC1CCCC1,-5.09%
19,CCOc1ccccc1OCCCNCc1ccccc1,8.23% (active)
20,CC(C)c1ccc(Nc2ncccc2C#N)cc1,-0.47%

row,SMILES,activation
1,NC(=O)COc1ccc(/C=N/NC(=O)C2CCCN2S(=O)(=O)c2ccc(Cl)cc2)cc1 (centres undefined),8.7% (active)
2,Oc1cc(O)c2c(c1)OC(c1ccc(O)c(O)c1)C(O)C2 (centres undefined),-3.17%
3,CN(/C(=N/S(=O)(=O)c1cccs1)c1ccccc1)c1ccc(O)cc1,-3.66%
4,COc1ccccc1NC(=O)C1CCCN1S(=O)(=O)c1ccc(Cl)cc1 (centres undefined),-9.31%
5,NC(=O)NCCCC(=O)O,5.76%
6,CSc1ccc(CN(C)CC(=O)NCc2ccc(F)cc2)cc1,-2.54%
7,COc1ccc(C(CNC(=O)CSc2ccccc2)N2CCOCC2)cc1 (centres undefined),-2.38%
8,Nc1cc(OC(=O)c2ccccc2Br)nn1S(=O)(=O)c1ccccc1,-3.8%
9,CN(C)S(=O)(=O)c1ccc(NC(=O)COC(=O)c2n[nH]c3ccccc23)cc1,14.2% (active)
10,CC1CCC2CCCCC2N1C(=O)c1cc([N+](=O)[O-])cc([N+](=O)[O-])c1 (centres undefined),-1.47%
11,COc1ccc(NC(=O)NCc2ccc3c(c2)OCO3)c(OC)c1,-3.53%
12,CSC1=NCCN1C(=O)Cc1cccc2ccccc12,-1.62%
13,C=C(C)C(=O)O[C@H]1C/C(C)=C\C(=O)/C=C(\C)[C@H](O)[C@@H]2OC(=O)C(=C)[C@@H]21,-5.09%
14,CCOc1ccc(CCNC(=O)COC(=O)C2CCN(S(=O)(=O)c3ccccc3)CC2)cc1OCC,-3.79%
15,Cn1c(CCCOc2ccc(Cl)cc2Cl)n[nH]c1=S,-3.29%
16,NC(=O)c1cc(-c2cccnc2)nc2ccc(Br)cc12,-2.46%
17,CC(=O)Nc1ccc(NC(=O)C2CCCN(S(=O)(=O)c3ccc(Cl)cc3)C2)cc1 (centres undefined),-1.47%
18,Cn1nnnc1SCC(=O)N1CCN(Cc2ccccc2)CC1,10.8% (active)
19,CN1c2ccc(C=O)c3c(C=O)ccc(c23)N(C)C1(C)C,9.27% (active)
